Only some compounds are listed: those with a hit (about 0.44% of all), similar ones and a draw of the others.
RmlC RmlD mix: mixture blocks RmlC and RmlD coupled enzyme activity; RmlC/RmlD coupled enzyme inhibition, 384-well mixture HTS; inhibition, % at 5.5 µM; actives 0.39% (n = 110,000); in the data active = inhibition above about 30%, passing the limit was not always enough
YopH inh: YopH (Yersinia) phosphatase inhibition. fluorescence Ex485/Em525. inhibition, % (concentration not given with the values). actives 0.16% (n = 140,000). AID 898; in the data active = inhibition above about 50%
* marks the source's active call; other numbers are inactive results; ? = inconclusive; · = no result given.

SMILES	RmlC RmlD mix	YopH inh
CCOC(=O)CNC(=O)Cn1c(C)cc2ccccc2c1=O	6	12
Cc1ccnc(SCC(=O)Nc2sc3c(c2C#N)CCC(C(C)(C)C)C3)n1 (centres undefined)	7	1
O=C(CSc1ccc(Cl)cc1Cl)N1CCC(c2nc3ccccc3s2)CC1	13	-9
CCN(C)c1ccc(/C=N\n2nnnc2N)cc1	71*	11
CCn1nc(-c2ccccc2)nc2c(=O)n(C)c(=O)nc1-2	2	102*
CNC(=O)c1cc2cc(OC)ccc2oc1=N	42*	-19
COc1ccc(C2C3=C(CCCC3=O)Nc3c(-c4ccccc4)c(C)nn32)cc1 (centres undefined)	163	-26
CCc1cc(=O)oc2c(C)c(O)c(CN3CCCCC3)cc12	93*	-36
N#CCSc1nc2c(cc1C#N)CCCC2	0	-39
COc1ccc(OC)c(NC(=O)c2cc(-c3ccc(C)cc3O)n[nH]2)c1	2	92*
CN1CCc2c(sc3c2C(=O)NC(c2cccc(OC(=O)c4cccs4)c2)N3)C1 (centres undefined)	·	72*
CCC(C)n1c(NC(=O)c2ccccc2)c(C#N)c2nc3ccccc3nc21 (centres undefined)	-10	14
COc1ccccc1N1C(C)=CC(=C(C#N)c2nc3ccccc3s2)C=C1C	·	70*
Cn1c(COc2ccccc2)nnc1SCc1nc2ccccc2[nH]1	5	71*
CCO/C=C1/C(=O)N(Cc2ccccc2)C(=O)c2ccccc21	·	101*
O=C(c1ccco1)N1CCN=C1SCc1cccnc1	6	-30
O=c1[nH]c2ccccc2n1CCCSc1cnc2ccccc2n1	18	19
Cc1c(O)c(CN2CCCC2)cc2c3c(c(=O)oc12)CCC3	106	-50
Cc1cc(C)c(C(=O)C2OC(=O)C(C)(C)C(=O)C2(C)C)c(C)c1 (centres undefined)	8	-28
Cc1cc(C)n(C2=NS(=O)(=O)c3ccccc32)n1	9	-194
Nc1nnnn1/N=C/c1ccc(O)cc1	9	-37
Cc1ccc(-c2nc(CSCC(=O)NCc3cccnc3)c(C)o2)cc1	9	-13
O=C1C=CC(=O)C(C2=C3C(=O)N(CCc4ccccc4)CC(=O)N3CCC2)=C1	·	67*
COCCCn1c(=N)c(C(=O)NCC2CCCO2)cc2c(=O)n3cccc(C)c3nc21 (centres undefined)	·	-25
COc1ccc(NC(=O)/C(=C/c2cccnc2)NC(=O)c2cccs2)cc1	·	53*
SMILES	RmlC RmlD mix	YopH inh
O=C1C2=C(c3ccccc31)[N+](=O)C1CCCCC1N2[O-] (centres undefined)	2	15
COc1ccc(-c2c(C(C)=O)c(C)nc3sc4c(=N)n(N)cnc4c23)cc1	·	-20
Cc1ccccc1N1Cc2ccccc2C1	·	-16
CCOC(=O)c1sc(NC(=O)CSc2nc3c(cc2C#N)CCCCC3)c(C#N)c1C	-1	-19
C=CCOC(=O)C1=C(C)NC2(O)c3ccccc3C(=O)C12O (centres undefined)	2	78*
COc1ccc(OC)c2[nH]c(C(=O)O)cc12	-15	-32
CCC(/C=N/NC(=O)CCCCC(=O)N/N=C/C(CC)CC)CC	·	-28
CCCNC(=S)N1CCC(NC(=O)C2CCCCC2)CC1	-13	-97
CN1CCc2c(sc3c2C(=O)NC(c2ccco2)N3)C1 (centres undefined)	7	-31
CCn1cc(/C=N/NC(=O)COc2cccc3cccnc23)c2ccccc21	·	-35
CCOC(=O)c1c2c(n(C)c1C)C(=O)C(=O)c1ccc(Br)cc1-2	3	88*
Cc1cccn2c(=O)c3cc(C(=O)NCCN4CCOCC4)c(=N)n(CCc4ccccc4)c3nc12	·	-28
O=C(NCc1ccccc1)C1CCCN1S(=O)(=O)c1cccc2cccnc12 (centres undefined)	19	80*
CC[C@H](C)/C=C(C)/C=C/C1=CC2=C(Cl)C(=O)[C@@](C)(OC(C)=O)C(=O)C2=CO1	-13	·
CN1C(=O)c2ccc(N(C)C)cc2C1=O	-3	14
O=C(CN1C(=O)C2CC=CCC2C1=O)Nc1nnc(SCc2ccc(Cl)cc2)s1 (centres undefined)	7	76*
CCCC(=O)Nc1cc(OC)c(OC)cc1C(=O)O	-9	-29
Cc1ccc(Nc2nnc(SCC(=O)NCc3ccco3)s2)cc1	-12	-19
COc1cccc(NC(=O)COc2ccc(N3CC(C(=O)NCC(C)C)CC3=O)cc2)c1 (centres undefined)	-27	-6
COc1nc(N/N=C/c2ccccc2F)nc(N2CCCCC2)n1	96	-28
O=C1C=CCC(/C=C/c2ccccc2)O1 (centres undefined)	-9	-35
CCCCn1c(-c2cccs2)nc2nc3ccccc3nc21	56	-21
COc1cc(C2C(C(=O)OC(C)C)=C(C)Nc3[nH]c(=O)[nH]c(=O)c32)ccc1O (centres undefined)	-11	51*
Cc1cc(N2CCCc3ccccc32)n2ncnc2n1	15	-5
O=C(O[C@@H]1OC2COC(=O)c3cc(O)c(O)c(O)c3-c3c(cc(O)c(O)c3O)C(=O)O[C@@H]([C@H]1O)[C@@H]2O)c1cc(O)c(O)c(O)c1	3	54*
SMILES	RmlC RmlD mix	YopH inh
Cc1ccc(C(=O)c2c(C)oc3c2C(=O)C(=O)c2ccccc2-3)cc1	-17	69*
Cc1cccc(NC(=S)NCC(c2cccnc2)N(C)C)c1C (centres undefined)	·	-17
CCCCNc1cc(NC(C)=O)cc2cc(OC)c(OC)cc12	-9	80*
Cc1cc2c3nonc3ccc2n1-c1ccccc1	?	-45
CC(=O)OCC(=O)NCc1ccc2c(c1)OCO2	4	-46
O=S(=O)(NC1CCCCC1)c1ccc(Cl)s1	11	-21
COC(=O)c1ccc(/C(O)=C(\C#N)c2nc3ccccc3s2)cc1	4	-30
COc1ccc(N=CC2=C(Nc3ccc(OC)cc3)c3c(C)nn(-c4ccccn4)c3CC2)cc1	61*	51*
Cc1csc(N2CCc3ccccc32)n1	7	54*
O=C(Cc1cccs1)NC1(C(=O)NC2CCCC2)CCCCC1	·	-22
Cc1cccc(OCCCCc2c(C)n[nH]c2C)c1	-3	70*
O=C1CC(=O)N2N=C(c3ccc([N+](=O)[O-])cc3)SC2=N1	·	-26
COc1ccc(Cc2nccc3cc(OC)c(OC)cc23)cc1OC	7	67*
CCc1nc2ccccc2c(C(=O)OCC(=O)Nc2cccc(S(=O)(=O)N3CCOCC3)c2)c1C	6	-4
Cc1oc2c(c1C(=O)c1ccc(Cl)cc1)C(=O)C(=O)c1ccccc1-2	·	6
Cc1cc2oc(=O)c3c(c2cc1OC(=O)c1ccco1)CCCC3	-48	-13
COc1ccc(C2C=C(c3cccs3)Nc3nc(CCCO)nn32)cc1 (centres undefined)	44*	-15
CC(C)(C)C(=O)NC1CCN(S(=O)(=O)c2ccc(C(F)(F)F)cc2)CC1	-11	1
O=C(COc1ccc(Cl)cc1)N/N=C/CCc1ccccc1	-39	-9

From PubChem BioAssay
